Laboratory results reported in PubChem BioAssay (NCATS).
Inconclusive results are not listed. Active and inactive are the calls of the source. Calls come from the whole dose curve; as a rule, active = well fitted curve in the direction sought with a large enough effect; inconclusive = small, poorly fitted or top-dose-only effect, or another doubt; inactive = no such curve, though single readings can be large; an effect the other way counts as inactive or inconclusive.

How the values were obtained:
[1] = Quantitative highthroughput screen to assess conditional lethalithy of NOMO1 cells grown in RPMI1640 with untreated serum (RPMI+s) (AID 1963876); conditions: NOMO1 AML cells in RPMI+serum, CellTiter-Glo viability, 48 h; series mostly up to 45.8 µM; note: nearly all actives have a fitted effect of over 35% in size
Method in brief: (§1)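 Each medium arm—HPLM with 10% dialyzed FBS, or RPMI1640 with 5 mM glucose and 10% untreated or dialyzed FBS—was screened against an 11-point, 3-fold compound titration for 48 h at 37 °C, with CellTiter-Glo luminescence as endpoint.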

[2] = Quantitative highthroughput screen to assess conditional lethalithy of NOMO1 cells grown in RPMI1640 with dialyzed fetal bovine serum (RPMI+ds) (AID 1963877); conditions: NOMO1 in RPMI+dialyzed FBS viability, ATP luminescence, 48 h; series mostly up to 45.8 µM; note: nearly all actives have a fitted effect of over 30% in size
Method in brief: as §1

[3] = Quantitative highthroughput screen to assess conditional lethalithy of NOMO1 cells grown in Human Plasma-Like Medium with dialyzed fetal bovine serum (HPLM+ds) (AID 1963878); conditions: NOMO1 AML cells in HPLM+ds, CellTiter-Glo viability, 48 h; series mostly up to 45.8 µM; note: nearly all actives have a fitted effect of over 35% in size
Method in brief: as §1

[4] = Quantitative highthroughput screen to assess conditional lethalithy of P12 Ichikawa cells grown in Human Plasma-Like Medium with dialyzed fetal bovine serum (HPLM+ds) (AID 1963879); conditions: ATP luminescence, 48 h; Potency: viability; series mostly up to 45.8 µM; note: nearly all actives have a fitted effect of over 35% in size
Method in brief: as §1

[5] = Quantitative highthroughput screen to assess conditional lethalithy of P12 Ichikawa cells grown in RPMI1640 with dialyzed fetal bovine serum (RPMI+ds) (AID 1963880); conditions: ATP luminescence, 48 h; Potency: P12-Ichikawa viability; series mostly up to 45.8 µM; note: nearly all actives have a fitted effect of over 35% in size
Method in brief: as §1

[6] = Quantitative highthroughput screen to assess conditional lethalithy of P12 Ichikawa cells grown in RPMI1640 with untreated serum (RPMI+s) (AID 1963881); conditions: ATP luminescence, 48 h; Potency: viability; series mostly up to 45.8 µM; note: nearly all actives have a fitted effect of over 35% in size
Method in brief: as §1

[7] = Quantitative highthroughput screen to assess conditional lethalithy of SEM cells grown in Human Plasma-Like Medium with dialyzed fetal bovine serum (HPLM+ds) (AID 1963882); conditions: SEM B-ALL cells in HPLM+ds, CellTiter-Glo viability, 48 h; series mostly up to 45.8 µM; note: nearly all actives have a fitted effect of over 35% in size
Method in brief: as §1

[8] = Quantitative highthroughput screen to assess conditional lethalithy of SEM cells grown in RPMI1640 with unreated serum (RPMI+s) (AID 1963883); conditions: SEM B-ALL cells, CellTiter-Glo viability, 48 h; series mostly up to 45.8 µM; note: nearly all actives have a fitted effect of over 35% in size
Method in brief: as §1

[9] = Quantitative highthroughput screen to assess conditional lethalithy of SEM cells grown in RPMI1640 with dialyzed fetal bovine serum (RPMI+ds) (AID 1963884); conditions: SEM B-ALL cells, RPMI+dialyzed FBS, CellTiter-Glo viability, 48 h; series mostly up to 45.8 µM; note: nearly all actives have a fitted effect of over 35% in size
Method in brief: as §1

Measured: Potency
Potency is the fitted concentration of half-maximal effect.

COc1cc(C=CC(=O)O)ccc1O
not listed: [9]
inactive: all other assays above

CCC=CC[C@H]1C(=O)CC[C@@H]1CC(=O)OC
not listed: [7] | [8] | [9]
inactive: all other assays above

CC(C)C(=O)Oc1ccc(CO)cc1[C@H](CCN(C(C)C)C(C)C)c1ccccc1
inactive: [1] | [2] | [3] | [4] | [5]

Cc1cc(Nc2cc(N3CCN(C)CC3)nc(C=Cc3ccccc3)n2)n[nH]1
active: [1] 3.03 µM | [2] 3.4 µM | [3] 3.03 µM | [4] 2.15 µM | [5] 2.7 µM | [6] 3.03 µM | [7] 0.54 µM | [8] 0.54 µM

CCCCC(C=O)NC(=O)C(CC(C)C)NC(=O)OCc1ccccc1 (centres undefined)
inactive: [1] | [2] | [3] | [4]

OCC(O)C(O)C(O)CO (centres undefined)
not listed: [7] | [8] | [9]
inactive: all other assays above

CN(C)CCc1c[nH]c2ccc(Cn3cncn3)cc12
active: [1] 1.05 µM | [2] 1.18 µM | [3] 0.833 µM | [4] 1.18 µM | [5] 0.935 µM | [6] 1.18 µM | [7] 0.372 µM | [8] 0.132 µM | [9] 0.264 µM

CN1CCC[C@H]1CCO[C@](C)(c1ccccc1)c1ccc(Cl)cc1
inactive: all assays above

CN(C)CCCC1(c2ccc(F)cc2)OCc2cc(C#N)ccc21 (centres undefined)
inactive: all assays above
